Results from PubChem BioAssay (Tox21).
Where “and” joins values, the source holds several entries; their conditions need not be identical. Equal entries are not always repeated. Results filed as inconclusive are left out. A call without a number means that no potency is given here. Some structures have more than one record in an assay (separate samples or runs), and their calls can disagree. Calls of active or inactive are those of the source. Unless noted, the call rests on the fitted dose curve; in most records, active means well fitted curve in the direction sought with a large enough effect in the repeat runs; inconclusive means weak or mixed curves; inactive means no such curve, though single readings can be large; an effect the other way counts as inactive or inconclusive.

What was measured:
[1] = qHTS assay to identify small molecule agonists of the estrogen receptor alpha (ER-alpha) signaling pathway in the presence of an antagonist - cell viability counter screen (AID 1259386);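 further: cells exposed to compounds for 22 h at 37 °C before the viability read; nearly all actives have a fitted effect of over 30% in size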; further: potency means the concentration at half of the fitted maximal effect
Summary of the method: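 Read-out: CellTiter-Fluor fluorescence after 1hr reagent incubation, measured in the same wells as the luciferase readout. VM7Luc4E2 cells were exposed to 15 compound concentrations with 10.0nM ICI-182,780 for 22hr at 37C.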

[2] = target: Progesterone receptor (Homo sapiens) (UniProt P06401); assay: qHTS assay to identify small molecule agonists of the progesterone receptor (PR) signaling pathway (AID 1346784; calls by dose curve; further: nearly all actives have a fitted effect of over 30% in size)
Sequence of Progesterone receptor (Homo sapiens) (P06401 whole entry, looked up): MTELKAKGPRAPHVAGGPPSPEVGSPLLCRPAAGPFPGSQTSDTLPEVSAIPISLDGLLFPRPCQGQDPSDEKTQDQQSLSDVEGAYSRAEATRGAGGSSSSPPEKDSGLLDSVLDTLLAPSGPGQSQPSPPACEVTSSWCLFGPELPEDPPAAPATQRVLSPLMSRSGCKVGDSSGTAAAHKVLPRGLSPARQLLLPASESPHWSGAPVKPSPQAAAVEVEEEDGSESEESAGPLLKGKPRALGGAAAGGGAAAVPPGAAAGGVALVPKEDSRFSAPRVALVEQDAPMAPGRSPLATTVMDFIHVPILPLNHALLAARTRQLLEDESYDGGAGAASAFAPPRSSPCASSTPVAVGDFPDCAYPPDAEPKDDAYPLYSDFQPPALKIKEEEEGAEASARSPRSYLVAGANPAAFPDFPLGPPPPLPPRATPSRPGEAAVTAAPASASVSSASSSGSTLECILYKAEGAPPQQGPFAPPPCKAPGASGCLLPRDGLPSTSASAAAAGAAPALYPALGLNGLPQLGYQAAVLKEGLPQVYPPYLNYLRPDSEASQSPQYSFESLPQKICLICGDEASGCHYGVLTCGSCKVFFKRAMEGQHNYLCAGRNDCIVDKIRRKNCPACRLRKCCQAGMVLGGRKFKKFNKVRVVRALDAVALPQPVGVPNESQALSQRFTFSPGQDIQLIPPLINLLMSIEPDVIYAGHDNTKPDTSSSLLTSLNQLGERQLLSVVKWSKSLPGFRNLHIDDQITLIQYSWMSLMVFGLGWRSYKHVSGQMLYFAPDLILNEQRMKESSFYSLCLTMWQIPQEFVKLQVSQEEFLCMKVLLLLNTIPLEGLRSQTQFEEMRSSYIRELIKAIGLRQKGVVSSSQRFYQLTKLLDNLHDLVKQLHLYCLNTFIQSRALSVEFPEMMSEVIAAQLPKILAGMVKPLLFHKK
Summary of the method: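 Reporter assay, GripTite PR-UAS-bla HEK 293T cells: 16 hr exposure to DMSO-dissolved compounds at 37C, 5% CO2, in steroid-depleted (2% charcoal-stripped FBS) medium; beta-lactamase measured by FRET fluorescence.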

[3] = target: Progesterone receptor (Homo sapiens) (UniProt P06401); assay: qHTS assay to identify small molecule antagonists of the progesterone receptor (PR) signaling pathway (AID 1346795; active means well fitted inhibition curve with a large enough effect in the signal ratio in the repeat runs, not every such curve was filed as active; the % refers to the signal ratio; further: potency means the concentration at half of the fitted maximal effect)
Summary of the method: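 Stimulus R5020 at 1 nM final; cells HEK293T PR-UAS-bla; medium with 2% charcoal-stripped FBS; compound exposure 16 hr at 37C, 5% CO2; detection by FRET beta-lactamase substrate, 2 hr, room temperature.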

[4] = qHTS assay to identify small molecule antagonists of the progesterone receptor (PR) signaling pathway - cell viability counter screen (AID 1346798); further: nearly all actives have a fitted effect of over 50% in size; further: potency means the concentration at half of the fitted maximal effect
Summary of the method: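 In the same plates used for the beta-lactamase readout, cell viability of compound- and R5020-treated PR-UAS-bla HEK293T cells (16 hr, 37C) was assessed by CellTiter-Glo luminescence.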

[5] = qHTS assay to identify small molecule agonists of the progesterone receptor (PR) signaling pathway - cell viability counter screen (AID 1346799; calls by dose curve; further: nearly all actives have a fitted effect of over 45% in size; further: potency means the concentration at half of the fitted maximal effect)
Summary of the method: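 Multiplexed viability read: CellTiter-Glo luminescence, 30 min RT, following LiveBLAzer FRET measurement on PR-UAS-bla HEK293T cells exposed to compounds 16 hr.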

[6] = qHTS assay to identify small molecule antagonists of the TGF-beta/Smad signaling pathway - cell viability counter screen (AID 1346824); further: nearly all actives have a fitted effect of over 50% in size
Summary of the method: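 SBE-bla HEK 293T cells were plated overnight at 37 C, then given compounds in DMSO plus TGF-beta1 (added as 0.25 ng/mL solution) for 5 hr. After the bla read, CellTiter-Glo was added to the same wells and luminescence read after 30 min at room temperature.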

[7] = qHTS assay to identify small molecule agonists of the TGF-beta/Smad signaling pathway - cell viability counter screen (AID 1346829); further: nearly all actives have a fitted effect of over 45% in size; further: potency means the concentration at half of the fitted maximal effect
Summary of the method: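 Same-well cytotoxicity: CellTiter-Glo added after the 2 hr room-temperature beta-lactamase substrate step, luminescence measured 30 min later; cells had 5 hr of compound at 37 C.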

[8] = qHTS assay to identify small molecule agonists of the TGF-beta/Smad signaling pathway (AID 1346859; active means well fitted activation curve with a large enough effect in the signal ratio in the repeat runs, not every such curve was filed as active; the % refers to the signal ratio; further: series mostly up to about 77 µM)
Summary of the method: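 Screening used HEK 293T SBE-bla cells at 4,000/well. Test agents: 5 hr, 37 C. Detection: FRET substrate, 2 hr RT, then excitation 405 nm with emissions at 460 and 530 nm.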

[9] = target: Thyrotropin-releasing hormone receptor (Homo sapiens) (UniProt P34981); assay: qHTS assay to identify small molecule antagonists of the thyrotropin-releasing hormone receptor (TRHR) signaling pathway (AID 1346877; active means well fitted inhibition curve with a large enough effect in the repeat runs, not every such curve was filed as active; further: potency means the concentration at half of the fitted maximal effect)
Sequence of Thyrotropin-releasing hormone receptor (Homo sapiens) (P34981 whole entry, looked up): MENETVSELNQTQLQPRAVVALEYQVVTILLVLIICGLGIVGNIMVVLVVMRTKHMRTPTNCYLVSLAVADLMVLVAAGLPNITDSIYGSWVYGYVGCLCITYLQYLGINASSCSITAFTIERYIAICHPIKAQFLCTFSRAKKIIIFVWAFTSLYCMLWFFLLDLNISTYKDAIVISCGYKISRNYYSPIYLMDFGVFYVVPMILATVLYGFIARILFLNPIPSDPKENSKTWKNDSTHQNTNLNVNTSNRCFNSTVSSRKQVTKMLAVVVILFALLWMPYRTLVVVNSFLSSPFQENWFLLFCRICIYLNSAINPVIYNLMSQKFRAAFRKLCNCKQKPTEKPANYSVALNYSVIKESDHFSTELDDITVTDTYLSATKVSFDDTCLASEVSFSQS
Summary of the method: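 HEK293/TRHR cells, 18 h, 37 °C; Ca2+ dye 2 h; cpd 5 min RT; TRH 1 nM final; fluorescence read 3 min, 1 s intervals; 15 concs, triplicate.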

[10] = target: Thyrotropin-releasing hormone receptor (Homo sapiens) (UniProt P34981); assay: qHTS assay to identify small molecule agonists of the thyrotropin-releasing hormone receptor (TRHR) signaling pathway (AID 1346891; calls by dose curve; further: series mostly up to about 58 µM)
Summary of the method: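 Readout was intracellular calcium fluorescence in TRHR-Hek293 cells. Cells were incubated 18 h, dye-loaded 2 h at 37 °C, and treated with compound in agonist mode.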

[11] = Caspase-3/7 induction in HepG2 cells by small molecules, qHTS assay (AID 1346978); further: nearly all actives have a fitted effect of over 15% in size
Summary of the method: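 Wild-type HepG2 cells (2,000/well) were settled 5 h at 37 C, 5% CO2, then exposed to compounds in DMSO for 17 h. Caspase-3/7 activity was read by luminescence 30 min after adding Caspase-Glo 3/7 reagent at room temperature.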

[12] = Caspase-3/7 induction in CHO-K1 cells by small molecules, qHTS cell viability counter screen (AID 1346979); further: nearly all actives have a fitted effect of over 35% in size; further: potency means the concentration at half of the fitted maximal effect
Summary of the method: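 Following a 5hr settling period, CHO-K1 cells at 1,500 per well received DMSO-dissolved compounds. Cell viability was quantified 16hr later by CellTiter-Fluor fluorescence, measured after 1hr with reagent at 37C.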

[13] = Caspase-3/7 induction in CHO-K1 cells by small molecules, qHTS assay (AID 1346980); further: nearly all actives have a fitted effect of over 15% in size
Summary of the method: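 Wild-type cells were seeded at 1,500 per well and settled 5 hr at 37 C, 5% CO2, then exposed to DMSO-dissolved compounds for 17 hr. Caspase-Glo 3/7 reagent was added, and luminescence was read after 30min at room temperature.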

[14] = Caspase-3/7 induction in HepG2 cells by small molecules, qHTS cell viability counter screen (AID 1346981); further: nearly all actives have a fitted effect of over 30% in size; further: potency means the concentration at half of the fitted maximal effect
Summary of the method: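 Fluorescence read-out of live-cell protease activity (CellTiter-Fluor) after 1 hr with reagent. This was measured in the same wells as the caspase-3/7 luminescence, on HepG2 cells exposed to DMSO-dissolved compounds for 16 hr at 37 C.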

[15] = target: Nuclear receptor subfamily 1 group I member 2 (Homo sapiens) (UniProt O75469); assay: Human pregnane X receptor (PXR) small molecule agonists, qHTS assay (AID 1346982); further: nearly all actives have a fitted effect of over 35% in size; further: potency means the concentration at half of the fitted maximal effect
Sequence of Nuclear receptor subfamily 1 group I member 2 (Homo sapiens) (O75469 whole entry, looked up): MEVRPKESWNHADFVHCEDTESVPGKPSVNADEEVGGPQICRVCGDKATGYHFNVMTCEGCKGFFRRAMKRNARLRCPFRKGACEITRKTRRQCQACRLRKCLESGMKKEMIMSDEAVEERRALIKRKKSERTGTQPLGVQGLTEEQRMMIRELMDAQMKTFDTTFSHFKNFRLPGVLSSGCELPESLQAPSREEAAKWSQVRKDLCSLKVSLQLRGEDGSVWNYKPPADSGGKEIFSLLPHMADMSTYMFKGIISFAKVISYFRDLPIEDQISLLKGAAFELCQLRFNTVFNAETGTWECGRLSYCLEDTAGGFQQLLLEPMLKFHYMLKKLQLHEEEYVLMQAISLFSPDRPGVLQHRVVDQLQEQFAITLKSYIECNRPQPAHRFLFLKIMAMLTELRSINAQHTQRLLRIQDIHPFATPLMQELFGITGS
Summary of the method: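 HepG2 PXR-Luc reporter line, 5% charcoal-stripped FBS; 5 hr pre-incubation, compound (DMSO) 24 hr at 37 C/5% CO2; ONE-Glo 30 min RT; luminescence read-out.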

[16] = target: Acetylcholinesterase (Homo sapiens) (UniProt P22303); assay: Acetylcholinesterase (AChE) small molecule antagonists: colormetric cell-based qHTS assay (AID 1347395; calls by dose curve; further: nearly all actives have a fitted effect of over 30% in size; further: potency means the concentration at half of the fitted maximal effect)
Sequence of Acetylcholinesterase (Homo sapiens) (P22303 whole entry, looked up): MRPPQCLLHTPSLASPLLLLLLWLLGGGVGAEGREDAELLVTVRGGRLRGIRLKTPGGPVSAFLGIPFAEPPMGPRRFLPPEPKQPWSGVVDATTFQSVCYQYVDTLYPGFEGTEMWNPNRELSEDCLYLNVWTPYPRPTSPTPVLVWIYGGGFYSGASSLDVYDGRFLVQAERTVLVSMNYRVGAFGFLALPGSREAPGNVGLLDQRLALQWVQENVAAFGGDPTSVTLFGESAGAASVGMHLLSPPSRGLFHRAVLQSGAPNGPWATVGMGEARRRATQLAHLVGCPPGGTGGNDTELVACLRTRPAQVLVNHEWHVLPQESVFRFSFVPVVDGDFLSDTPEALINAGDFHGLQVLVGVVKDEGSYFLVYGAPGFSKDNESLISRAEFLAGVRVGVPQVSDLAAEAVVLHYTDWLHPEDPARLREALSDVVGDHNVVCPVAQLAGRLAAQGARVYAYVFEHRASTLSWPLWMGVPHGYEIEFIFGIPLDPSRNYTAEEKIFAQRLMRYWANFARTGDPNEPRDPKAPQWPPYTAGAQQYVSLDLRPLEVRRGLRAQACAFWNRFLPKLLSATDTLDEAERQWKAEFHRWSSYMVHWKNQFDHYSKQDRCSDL
Summary of the method: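 After overnight attachment at 37 C, SH-SY5Y cells get 30 min compound exposure; detection cocktail (acetylthiocholine, DTNB) then incubates 90 min at 37 C, and absorbance reflects AChE-generated thiocholine.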

[17] = Human pregnane X receptor (PXR) small molecule agonists, qHTS cell viability counter screen (AID 1346977); further: nearly all actives have a fitted effect of over 50% in size; further: potency means the concentration at half of the fitted maximal effect
Summary of the method: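 In each well, the PXR reporter HepG2 line was checked for viability: CellTiter-Fluor reagent added 23hr post-dosing, fluorescence read after 1hr incubation at 37C.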

[18] = target: Nuclear receptor subfamily 1 group I member 2 (Rattus norvegicus) (UniProt Q9R1A7); assay: Rat pregnane X receptor (rPXR) activation by small molecules, qHTS assay (AID 1346983); settings: rPXR luciferase reporter cells, One-Glo luminescence, 24 h; max activation: stronger effect = higher value; further: nearly all actives have a fitted effect of over 20% in size
Sequence of Nuclear receptor subfamily 1 group I member 2 (Rattus norvegicus) (Q9R1A7 whole entry, looked up): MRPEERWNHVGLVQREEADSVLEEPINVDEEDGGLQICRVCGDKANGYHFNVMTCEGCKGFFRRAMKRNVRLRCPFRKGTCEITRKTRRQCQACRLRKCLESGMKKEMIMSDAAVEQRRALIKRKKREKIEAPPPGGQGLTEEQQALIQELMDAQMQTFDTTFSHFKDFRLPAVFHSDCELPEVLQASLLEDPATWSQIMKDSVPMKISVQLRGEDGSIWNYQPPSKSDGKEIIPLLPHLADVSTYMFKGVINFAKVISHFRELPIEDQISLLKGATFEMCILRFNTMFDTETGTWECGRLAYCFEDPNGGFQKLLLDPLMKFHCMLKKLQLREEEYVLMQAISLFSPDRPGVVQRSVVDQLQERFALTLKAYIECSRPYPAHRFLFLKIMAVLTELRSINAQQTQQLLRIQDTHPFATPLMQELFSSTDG
Summary of the method: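 Cell-based rPXR luciferase reporter assay, 2,000 cells per well, rested 5hr at 37 C before compound addition in DMSO, then 24 hr at 37 C. One-Glo reagent was added and luminescence read after 30 min at room temperature.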

[19] = target: Nuclear receptor subfamily 1 group I member 2 (Homo sapiens) (UniProt O75469); assay: CYP3A4 induction through human pregnane X receptor (PXR) by small molecules, qHTS assay (AID 1346984); further: nearly all actives have a fitted effect of over 40% in size
Summary of the method: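 HepG2-derived DPX-2 line carrying PXR plus a CYP3A4-promoter luciferase reporter; cells plated 5 hr, compound-exposed 24 hr at 37C. CYP3A4 activity probed with 3uM (final) Luciferin-IPA for 3hr, then luciferase read after One-Glo.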

[20] = target: Nuclear receptor subfamily 1 group I member 2 (Homo sapiens) (UniProt O75469); assay: Human pregnane X receptor (PXR) activation by small molecules, qHTS assay (AID 1346985); further: nearly all actives have a fitted effect of over 40% in size
Summary of the method: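 DPX-2 cells (HepG2 co-transfected with a PXR response element and a CYP3A4-promoter luciferase construct) were seeded at 2,000 per well, rested 5 hr at 37C, then exposed to DMSO-dissolved compounds for 24 hr. Activation was read as luciferase luminescence.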

Compound	Potency [1]	Potency [2]	Potency [3]	Potency [4]	Potency [5]	Potency [6]	Potency [7]	outcome [8]	Potency [9]	Potency [10]	Potency [11]	Potency [12]	Potency [13]	Potency [14]	Potency [15]	Potency [16]	Potency [17]	max activation [18]	Potency [19]	Potency [20]
CNC(C)Cc1ccc2c(c1)OCO2 (centres undefined)	inactive	inactive	75.1 µM (active)	66.9 µM (active)	inactive	inactive	inactive	inactive	inactive	inactive	inactive	inactive	inactive	inactive	inactive	inactive				
CN(CCCC(=O)c1cccnc1)N=O	inactive	inactive	inactive	inactive	inactive	inactive	inactive	inactive	inactive	inactive	inactive	inactive	inactive	inactive	inactive	inactive	inactive			
Clc1ccc(-c2ccccc2)cc1	inactive	inactive	inactive	inactive	inactive	inactive	inactive	inactive	inactive	inactive	inactive	inactive	inactive	inactive	inactive	inactive	inactive			
ClC(Cl)=C(c1ccc(Cl)cc1)c1ccc(Cl)cc1	inactive	inactive	6.26 µM (active)	inactive	61.1 µM (active)	inactive	inactive	inactive	inactive	inactive	inactive	inactive	inactive	inactive	62.6 µM (active) and 48.6 µM (active)	inactive	inactive			
CCOP(=S)(OCC)OC(Cl)C(Cl)(Cl)Cl (centres undefined)	inactive	inactive	inactive	inactive	inactive		inactive	inactive			inactive	inactive		inactive	inactive	35.6 µM (active)	inactive			
CCOC(=O)c1ccccc1S(=O)(=O)NC(=O)Nc1nc(Cl)cc(OC)n1	inactive	inactive	inactive	inactive		inactive	inactive	inactive			inactive	inactive		inactive	inactive	inactive	inactive			
CC(=O)c1cc(C(C)(C)C)cc2c1CCC2(C)C	inactive	inactive	inactive	inactive	inactive		inactive	inactive	inactive	inactive	inactive	inactive	inactive	inactive	inactive	inactive	inactive			
COP(N)(=S)OC	inactive	inactive	inactive	inactive	inactive		inactive	inactive			inactive	inactive	inactive	inactive	inactive	63.3 µM (active)				
FC(F)(F)c1cccc(C2=CCN(CCc3ccc4ccccc4c3)CC2)c1	inactive	inactive	inactive	inactive	inactive	inactive	inactive	inactive	inactive	inactive	inactive	inactive		inactive	inactive			-2.77% (inactive)	inactive	inactive
O=C1C=CC(=O)c2ccccc21	30.6 µM (active)	inactive	inactive	inactive	inactive		49 µM (active)		21.3 µM (active)	inactive	inactive	5.45 µM (active)	inactive	61.1 µM (active)	inactive	inactive	48.6 µM (active)			
Oc1ccccc1Br	inactive	inactive	inactive	inactive	inactive	inactive	inactive	inactive			inactive	inactive		inactive	inactive	inactive	inactive			
Oc1ccc(I)cc1	inactive	inactive	61.1 µM (active)	inactive	inactive	inactive	inactive	inactive			inactive	inactive	inactive	inactive	inactive	inactive				
ClCc1ccc(Cl)cc1Cl	inactive	inactive	inactive	inactive	inactive	inactive	inactive				inactive	inactive	inactive	inactive	inactive	inactive	inactive			
SCc1ccco1	inactive	inactive	inactive	inactive	inactive		inactive	inactive	inactive	inactive	inactive		inactive	inactive	inactive	inactive				
Clc1ccc(COC(Cn2ccnc2)c2ccc(Cl)cc2Cl)cc1 (centres undefined)	50.8 µM (active) and 68.3 µM (active) and inactive	inactive	5.31 µM (active)	18 µM (active) and 27.2 µM (active) and 6.68 µM (active)	45.3 µM (active) and 15.3 µM (active) and 5.96 µM (active)	inactive	40.7 µM (active)	inactive			inactive	22.7 µM (active) and 27.2 µM (active) and 23.7 µM (active)	inactive	50.8 µM (active) and 54.3 µM (active)	6.4 µM (active) and 7.66 µM (active) and 7.5 µM (active)	inactive				
N#CCCSCCC#N	inactive	inactive	inactive	inactive			inactive	inactive	inactive	inactive	inactive	inactive	inactive	inactive	inactive	inactive	inactive			
CCOC(=O)CC(=O)CCl	inactive	inactive	inactive	inactive	inactive	inactive	inactive	inactive			inactive		inactive	inactive	inactive	inactive	inactive			
N#Cc1ccc(O)cc1	inactive	inactive	inactive	inactive	inactive		inactive	inactive	inactive	inactive	inactive	inactive	inactive	inactive	inactive	inactive	inactive			
